According to PubChem BioAssay (NCATS):
Records with an inconclusive call do not appear. Activity calls are given as the source filed them. Calls follow the shape of the dose curve; as a rule, active = well fitted inhibition curve with a large enough effect; inconclusive = small, poorly fitted or top-dose-only effect; inactive = flat fitted curve, though single readings scatter.

Experiments:
Assay in all cases: qHTS profiling for inhibitors of Plasmodium falciparum proliferation (AID 504749); also: nearly all actives have a fitted effect of over 60% in size
Conditions in all cases: P. falciparum in erythrocytes, SYBR Green DNA, 72 h; series mostly up to 28.7 µM
3D7 = tested on: 3D7
In short: (§1)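 P. falciparum-infected erythrocytes (0.3% parasitemia, 2.5% hematocrit final) were exposed to compounds for 72 h at 37 C in 5% CO2, then lysed with SYBR Green buffer overnight at room temperature; parasite DNA fluorescence was normalized to artemisinin and DMSO controls.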

7G8 = tested on: 7G8
In short: as §1

ATS95 = tested on: ATS95
In short: as §1

CP185 = tested on: CP185
In short: as §1

CP237 = tested on: CP237
In short: as §1

CP238 = tested on: CP238
In short: as §1

CP262 = tested on: CP262
In short: as §1

CP265 = tested on: CP265
In short: as §1

CP266 = tested on: CP266
In short: as §1

CP268 = tested on: CP268
In short: as §1

CP269 = tested on: CP269
In short: as §1

CP286 = tested on: CP286
In short: as §1

CP305 = tested on: CP305
In short: as §1

CP335 = tested on: CP335
In short: as §1

DIV30 = tested on: DIV30
In short: as §1

Dd2 = tested on: Dd2
In short: as §1

ECU = tested on: ECU
In short: as §1

HB3 = tested on: HB3
In short: as §1

PAD = tested on: PAD
In short: as §1

PC26 = tested on: PC26
In short: as §1

Measured: Potency

COC(=O)[C@@H]1[C@@H]2C[C@H]3c4[nH]c5ccccc5c4CCN3C[C@@H]2CC[C@@H]1O
inactive: 3D7 | 7G8 | ATS95 | CP185 | CP237 | CP238 | CP262 | CP265 | CP266 | CP268 | CP269 | CP286 | CP305 | CP335 | DIV30 | Dd2 | ECU | HB3 | PAD | PC26

C[C@@H](C(=O)O)c1ccc(-c2ccccc2)c(F)c1
inactive: 3D7 | 7G8 | ATS95 | CP185 | CP237 | CP238 | CP262 | CP265 | CP266 | CP268 | CP269 | CP286 | CP305 | CP335 | DIV30 | Dd2 | ECU | HB3 | PAD | PC26
